CSC inhib: cancer stem cell inhibition; cancer stem cell-like cells viability, luminescence; inhibition, % at 7.5 µM; 1.1% of 300,000 active; AID 2717; in the data active means inhibition above about 75%; inconclusive means no clear call, values can overlap the other calls; tested in HMLE shEcad cells
PP5 inh: blocks human protein phosphatase 5 activity | inhibition, % at 6.7 µM | 0.18% of 320,000 active | AID 1987 | purified PP5c, OMFP substrate fluorescence;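 active means inhibition above the campaign's mean inhibition across all tested compounds plus 3 SD, cut at about 9.5% in these data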;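 further: 0% = DMSO only and 100% = 100 µM cantharidin control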
Target sequence (P53041 whole entry, looked up): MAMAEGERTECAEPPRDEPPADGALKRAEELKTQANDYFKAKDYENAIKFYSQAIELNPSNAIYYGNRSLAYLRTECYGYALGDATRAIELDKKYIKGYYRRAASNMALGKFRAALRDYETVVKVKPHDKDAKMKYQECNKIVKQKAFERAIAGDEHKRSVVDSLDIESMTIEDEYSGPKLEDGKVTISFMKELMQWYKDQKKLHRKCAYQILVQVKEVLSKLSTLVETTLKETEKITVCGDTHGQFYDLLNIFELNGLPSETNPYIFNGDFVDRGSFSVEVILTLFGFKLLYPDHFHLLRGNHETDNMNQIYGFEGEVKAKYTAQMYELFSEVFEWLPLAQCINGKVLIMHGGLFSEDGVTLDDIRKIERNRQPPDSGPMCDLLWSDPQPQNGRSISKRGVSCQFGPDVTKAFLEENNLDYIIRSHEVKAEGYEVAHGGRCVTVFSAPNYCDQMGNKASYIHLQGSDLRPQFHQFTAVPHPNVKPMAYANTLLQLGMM
PP1 inh: blocks human PP1-alpha phosphatase, a PP5 counter-screen; AID 2235; purified PP1alpha, OMFP fluorescence; inhibition, % at 6.7 µM; 0.9% of 320,000 active;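 active means inhibition above the mean inhibition of all tested compounds plus 3 SD, computed separately for each screening campaign, cut at about 15% in these data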
Beta cell apopt: beta cell apoptosis inhibition. INS-1E cytokine-induced death, ATP luminescence, 48 h; percent of positive-control rescue, neutral wells zero. protection from apoptosis, % (concentration not given with the values). 0.8% of 300,000 active. AID 435005;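 active means Every replicate reaches about 75%, or at least half do and their mean reaches it too, limit read from the data; inconclusive means At least half of replicates reach the limit but their mean does not; inactive means Under half of replicates reach the limit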;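 further: 0% = cytokine-treated negative control wells and 100% = positive control rescue; higher means more ATP so stronger rescue from cytokine killing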
SKKanGAS inh: inhibitors of SKKanGAS S. pyogenes growth in kanamycin (SK-promoter or general growth effect); AID 1662; BacTiter-Glo, 6 h; 1.3% of 300,000 active; inhibition, % at 7.5 µM;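 active means mean replicate score, as percent of positive control median, at least 50; inconclusive means mean below 50 but one replicate at or above 50; inactive means mean and every replicate below 50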;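 further: strain carries kanamycin resistance gene driven by streptokinase promoter and grows in 40 µg/ml kanamycin; loss of luminescence reflects streptokinase promoter inhibition or plain growth inhibition; 0% = median of DMSO wells and 100% = positive control at its reference dose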
* hit, by the source's call; ? = inconclusive; . = no result shown. A selection: hits, their analogues and other compounds. The true share with any hit is near 3.1%.

SMILES	CSC inhib	PP5 inh	PP1 inh	Beta cell apopt	SKKanGAS inh
COc1ccc(C(=O)N(C)c2ccccc2C(=O)NCCc2ccccc2)cc1	-11.6	0.7	-4.5	89.5*	-1.9
CCCC(c1nnnn1Cc1ccco1)N1CCN(c2cc(Cl)ccc2C)CC1 (stereo not given)	136.0*	4.5	3.1	2.1	.
CCOC(=O)c1c(-c2ccccc2)csc1NC(=O)c1nn(CC)cc1Br	80.2*	1.2	0.3	16.0	32.2
COC(=O)N1C/C=C\C(c2ccc(OC)cc2)N(Cc2ccc(F)cc2)C(=O)C1 (stereo not given)	-28.9	-0.9	1.6	-9.2	5.1
COc1ccc(S(=O)(=O)Nc2ccc(F)cc2)cc1N(C)S(=O)(=O)c1ccc(Cl)cc1	-10.2	3.3	2.6	8.6	-11.9
O=C(O)CCN1C(=O)c2ccc(NC(=O)Cc3ccc(Cl)cc3)cc2C1=O	-12.2	-2.8	-2.6	-3.6	8.3
Cc1ccc(NC2CCCN(C(=O)c3ccc(F)cc3)C2)cc1C (stereo not given)	-13.0	-0.2	1.0	.	0.9
CCn1c(=O)cc(SCC(=O)N2CCOCC2)c2ccccc21	0.0	0.2	-3.4	-5.7	-0.3
COc1ccc(NC(=O)CN(C)C(=O)/C=C/c2cn(-c3ccccc3)nc2-c2ccc(C)cc2)cc1	11.2	6.1	13.5	6.7	58.1*
CC1=C(C(=O)Nc2ccc([N+](=O)[O-])cc2)C(c2cccc(C(F)(F)F)c2)NC(=S)N1c1ccccc1 (stereo not given)	32.7	7.0	11.1	6.1	50.4*
Cc1ccc2sc(N(CCCN(C)C)C(=O)c3ccc(S(=O)(=O)N4CCc5ccccc5C4)cc3)nc2c1C	14.7	1.1	15.4*	.	5.7
O=C(Nc1cccc(F)c1)Nc1ccnn1C1CCN(C(=O)c2cscn2)CC1	5.0	1.9	-2.4	0.3	-17.7
CC(C)Cn1c(N)c(C(=O)COC(=O)c2cc(-c3ccco3)nc3ccccc23)c(=O)n(C)c1=O	-1.7	5.6	9.9	8.3	2.0
OCCNc1ncnc2c1c(-c1ccccc1)c(-c1ccccc1)n2Cc1ccco1	-27.5	-0.6	-3.3	7.4	12.0
Cc1ccc(NC(=O)C2CC(=O)Nc3nncn32)cc1 (stereo not given)	6.6	1.5	-6.7	-11.6	.
CC(=O)N1CCC(=NNc2ncc(C(F)(F)F)cc2Cl)CC1	-1.6	-0.2	0.4	2.7	-10.6
CC[C@@H]1CC=C[C@H]2[C@H]1C(=O)N(Cc1ccccc1)[C@H]2c1cc(C)ccc1F	.	.	.	.	57.9*
CN(C(=O)c1ccccc1)c1ccccc1C(=O)NCCc1ccccc1	-11.4	0.0	-2.6	.	-5.3
Cc1ccc(Sc2c(O)c3ccccc3n(C)c2=O)cc1	.	.	.	.	15.6
CCOC(=O)C(=Cc1ccc(Br)cc1)C(=O)OCC	39.5	.	.	86.2*	-7.0
FC(F)(F)c1cc(-c2ccco2)nc(-n2cnc3ccccc32)n1	-10.1	2.5	-1.6	-7.8	2.9
Cn1cnnc1-c1cccc(NC(=O)c2cc(F)c(F)cc2Cl)c1	-14.1	-1.5	-4.6	-0.7	-2.5
Cc1cc(=O)n2[nH]c(-c3ccc(F)cc3)cc2n1	.	2.4	-3.7	0.3	7.6
CCN(CC)S(=O)(=O)c1cccc(C(=O)Nc2nc3cc4c(cc3s2)OCCO4)c1	38.7	4.5	0.1	5.8	70.9*
Cc1nc(NC(=O)c2ccc(Cl)cc2)sc1Cc1ccc2c(c1)OCO2	78.9*	1.1	-2.4	22.7	21.9
SMILES	CSC inhib	PP5 inh	PP1 inh	Beta cell apopt	SKKanGAS inh
Nc1ccc2c(c1)C(=O)C(=O)c1ccccc1-2	-5.2	8.1	38.6*	106.7*	86.2*
CCOC(=O)C(=Cc1ccc(-n2ccnc2)cc1)C(=O)OCC	86.3*	0.8	-0.4	-16.3	0.3
COc1ccc(CCN(C(=S)Nc2ccccc2)C2CC(=O)N(c3ccccc3)C2=O)cc1 (stereo not given)	3.0	3.0	4.0	-0.2	25.5
COc1ccc(NS(=O)(=O)c2ccc(N3CCCCC3)c(NC(=O)C(C)NC(N)=O)c2)cc1 (stereo not given)	-6.4	.	.	-1.5	.
COc1ccc(OC)c(-c2csc(NC(=O)C3=COCCO3)n2)c1	-8.7	1.5	-4.8	.	-12.5
COc1ccc2[nH]c(-c3cccc(F)c3)cc(=O)c2c1	76.0*	1.9	2.9	19.8	1.6
Cc1ccccc1S(=O)(=O)Cc1ccc(C(=O)NCCCN2CCC(C)CC2)o1	2.5	1.2	1.2	6.8	-0.5
COc1ccc(CC(=O)OCC(=O)NCc2ccccc2Cl)cc1OC	-6.5	3.1	4.7	-3.2	4.4
CCCN(CCC)CCNC(=O)c1cc2c(-c3ccccc3F)nn(C)c2s1	2.2	-3.6	-1.8	4.7	0.8
CC1CN(C(=O)Cn2cc(SCC(=O)N3CCOCC3)c3ccccc32)CC(C)O1 (stereo not given)	11.4	1.9	-7.0	-2.4	2.8
COc1cc(/C=N/NC(=O)c2cccc(N3CCCC3=O)c2)ccc1O	12.2	-1.3	2.2	-1.0	0.4
COC(=O)c1ccc(C2C(C(=O)c3ccc(C)o3)=C(O)C(=O)N2c2cc(C)on2)cc1 (stereo not given)	1.8	0.9	16.4*	-7.6	-4.5
C=CCC[C@H](Cc1ccc(F)cc1)C(=O)OC[C@@H](Cc1c[nH]c2ccccc12)NC(=O)[C@H](CC=C)CC(=O)N(CCO)Cc1ccccc1	92.4*	.	.	-13.1	.

From PubChem BioAssay
